# Test results as given in PubChem BioAssay AID651916 (Vanderbilt Specialized Chemistry Center, 2012).
# Active and inactive are the calls of the source. No rule for the calls is given here.
# Molecular target: Histone deacetylase 3 (Homo sapiens) (UniProt O15379)
# Assay: HDAC3 deacetylase inhibition, profiling panel, selectivity assay for E-cadherin restoration project, biochemical, human (AID 651916)
# Chain of Histone deacetylase 3 (Homo sapiens) (O15379 whole entry, looked up): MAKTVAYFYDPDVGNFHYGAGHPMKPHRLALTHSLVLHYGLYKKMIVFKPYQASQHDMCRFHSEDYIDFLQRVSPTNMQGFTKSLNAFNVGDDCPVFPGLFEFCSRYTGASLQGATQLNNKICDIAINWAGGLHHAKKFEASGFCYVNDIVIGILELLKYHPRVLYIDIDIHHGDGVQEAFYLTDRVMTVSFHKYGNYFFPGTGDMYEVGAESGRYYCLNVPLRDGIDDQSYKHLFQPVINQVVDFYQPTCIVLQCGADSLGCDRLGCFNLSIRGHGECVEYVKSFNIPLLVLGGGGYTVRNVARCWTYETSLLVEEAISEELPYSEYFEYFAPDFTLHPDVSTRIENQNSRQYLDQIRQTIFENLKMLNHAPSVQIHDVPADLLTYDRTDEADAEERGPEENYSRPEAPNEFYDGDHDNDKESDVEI
smiles,measurement,value
O=C(NCCCNC(=O)c1ccc[nH]c1=O)c1cc(-c2ccccc2)on1,outcome,inactive
